This note sets out measurements from PubChem BioAssay AID652208 (Broad Institute, 2013).

Each structure is given as a SMILES string. Entries with a potency or affinity are not part of this list. A number with no mark means an inactive call.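 How the source made its calls: active means Loss of cell signal with fitted half-effect dose at or below twice the top valid tested dose; inconclusive means Poor fit, or flat fit from -70 to -30 percent; inactive means Half-effect above limit, rising signal, or flat within 30 percent.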

A short description of this experiment: viability loss in HEK293T cells – cell-based, cherry-picks, cytotoxicity control for HIV Vif inhibitor project, dose response (AID 652208).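 Further: 0% = median neutral control wells and -100% = median staurosporine control wells.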 The settings on record: CellTiter-Glo luminescence, 24 h; series mostly up to 26 µM; activity change, negative = cytotoxicity: at the top concentration. For orientation: In ATP-based viability assays light output follows the ATP content of the culture.
For the compound `CCc1nn(-c2cc(Oc3cccc4ccccc34)nc(-c3ccccc3)n2)c(N)c1C#N`, the “activity change, negative = cytotoxicity” value is -6.13%.

`COc1cc2ccccc2cc1C(=O)Nc1ccc(Cl)cn1`: the “activity change, negative = cytotoxicity” value is -22.3%.

On to `OC(CNCc1ccccc1Cl)COc1ccc(F)cc1` (configuration not stated), for which the “activity change, negative = cytotoxicity” value was -10.6%.

As for `Cc1nnc2ccc(-c3cccc(NS(=O)(=O)c4cc(F)ccc4F)c3)nn12`, the “activity change, negative = cytotoxicity” value was 4.37%.

Take `NCCCC[C@H](N[C@@H](CCc1ccccc1)C(=O)O)C(=O)N1CCC[C@H]1C(=O)O`: the “activity change, negative = cytotoxicity” value is 2.25%.

In the case of `COc1cc(/C=C/C(=O)OCC(=O)N2CCCc3ccccc32)ccc1O`, the “activity change, negative = cytotoxicity” value was 1.29%.

For `Cc1cccc(N2CCN(C(=O)c3cc4ccccc4oc3=O)CC2)c1C`, the “activity change, negative = cytotoxicity” value is 5.98%.

For `COc1ccc(CCNc2nnc(Sc3nnnn3-c3ccccc3)s2)cc1OC`, the “activity change, negative = cytotoxicity” value is -3.09%.

In the case of `CCN(CC(=O)Nc1c(F)cccc1F)C(=O)c1cccc(-n2cccc2)c1`, the “activity change, negative = cytotoxicity” value is 0.82%.

Turning to `Cc1ccc2c(c1)N(CC(=O)N1CCCCCC1)C(=O)C(C)O2` (configuration not stated), the “activity change, negative = cytotoxicity” value was -2.8%.

Consider `COc1ccccc1C(=O)COC(=O)C1(C)CC1(Cl)Cl` (configuration not stated), for which the “activity change, negative = cytotoxicity” value is -0.825%.

Turning to `CC(C)CN(C(=O)COC(=O)CSc1ccccc1)c1c(N)n(Cc2ccccc2)c(=O)[nH]c1=O`, the “activity change, negative = cytotoxicity” value was -0.439%.

In the case of `CCCOc1ccc(C(O)(CCC)CCN2CCCCC2)cc1` (configuration not stated), the “activity change, negative = cytotoxicity” value was -4.04%.

For `CCC1=Nc2cc(C(=O)NCc3ccco3)ccc2Sc2ccc(C)cc21`, the “activity change, negative = cytotoxicity” value was -20.2%.

For `O=C(Cn1c(=O)oc2cc(S(=O)(=O)N3CCCCC3)ccc21)N1CCc2ccccc21`, the “activity change, negative = cytotoxicity” value is -4.05%.

With `CC(NC(=O)CSc1nc2c(c(C(F)(F)F)n1)CCc1ccccc1-2)c1ccccc1` (configuration not stated), the “activity change, negative = cytotoxicity” value is -19.9%.

For the compound `N#Cc1c2ccc(OCC(N)=O)cc2n2ccccc12`, the “activity change, negative = cytotoxicity” value was -2.27%.

As for `O=C(CCCn1c(=S)[nH]c2ccccc2c1=O)N1CCN(c2cccc(Cl)c2)CC1`, the “activity change, negative = cytotoxicity” value was -17.7%.

In the case of `CC(OC(=O)c1c[nH]c2ccccc12)C(=O)N1CCCC1` (configuration not stated), the “activity change, negative = cytotoxicity” value is -0.409%.

On to `O=C1c2ccccc2C(Nc2ccc(S(=O)(=O)N3CCOCC3)cc2)N1c1ccccn1` (configuration not stated), for which the “activity change, negative = cytotoxicity” value was -4.6%.

On to `O=c1sc(N2CCN(c3ccc(F)cc3)CC2)nc2ccsc12`, for which the “activity change, negative = cytotoxicity” value was -4.85%.

With `O=C(c1cc(-c2ccccc2O)on1)N1CCCCCC1`, the “activity change, negative = cytotoxicity” value was -3.85%.

As for `COc1cc(-c2cnc3c(NC=O)cc(-c4ccccc4Cl)cn23)cc(OC)c1OC`, the “activity change, negative = cytotoxicity” value was -15%.

`Cc1ccc(C(=O)NC(CCc2ccccc2)C(=O)O)cc1` (configuration not stated): the “activity change, negative = cytotoxicity” value is 5.87%.

For `CCn1c(SCc2ccc(C(=O)Nc3nccs3)cc2)nnc1-c1ccc(N)cc1`, the “activity change, negative = cytotoxicity” value is -14.3%.

As for `COc1cc(CNCc2ccccc2)c(Br)cc1OC1CCCC1`, the “activity change, negative = cytotoxicity” value is -16.3%.

For the compound `Cc1cc(OCC(C)C)ccc1/C(O)=C1/C(=O)C(=O)N(Cc2cccnc2)C1c1ccncc1` (configuration not stated), the “activity change, negative = cytotoxicity” value is 3.25%.

As to `COc1ccc(-c2cc(C(F)(F)F)n3nc(C(=O)NCc4ccco4)c(Cl)c3n2)cc1`, the “activity change, negative = cytotoxicity” value was -23.3%.

With `Cc1ccc(C(=O)COC(=O)c2cc(=O)[nH]c3ccccc23)cc1C`, the “activity change, negative = cytotoxicity” value was 0%.

For the compound `Cc1ccc(Nc2cc(=O)[nH]c(=O)[nH]2)cc1C`, the “activity change, negative = cytotoxicity” value is -11.3%.

Turning to `CCN(CC)C(=O)c1cccc(NC(=O)C2=COCCO2)c1`, the “activity change, negative = cytotoxicity” value is -6.02%.

Consider `CCOc1ncccc1C(=O)OCc1ccccc1`, for which the “activity change, negative = cytotoxicity” value is -8.04%.

On to `COc1ccc(OC)c(/C=C/c2nc3ccccc3[nH]c2=O)c1`, for which the “activity change, negative = cytotoxicity” value was -29.7%.

For `Nc1nc(-c2ccc3ccccc3c2)cs1`, the “activity change, negative = cytotoxicity” value is 4.51%.

`CCOc1ccc2nc(NS(=O)(=O)Cc3ccccc3)sc2c1`: the “activity change, negative = cytotoxicity” value was -21.3%.

For `Nc1nonc1-c1nc2ccccc2n1CC(=O)NC1CCCC1`, the “activity change, negative = cytotoxicity” value was 4.56%.

Take `CCN(CC)C(=O)c1sc2nc(-c3cccs3)cc(-c3cccs3)c2c1N`: the “activity change, negative = cytotoxicity” value was -4.67%.
